In the library only some 3.7% were active in any assay of this set; here they are far more common.
ELG1 repair inh: qHTS screen for small molecules that inhibit ELG1-dependent DNA repair in human embryonic kidney (HEK293T) cells expressing luciferase-tagged ELG1; AID 504467, 2011; HEK293T ELG1-luciferase reporter, luminescence, 16 h; DNA damage induced by 5-fluorouridine; Potency, µM (titrated, usually from 46.1 µM), inactives show at the top dose activity change, negative = inhibition, actives largely listed as inhibitors; hit rate 2.3% among 330,000; note: % is set by controls: 0 for no effect and ±100 for the full control effect; nearly all actives have a fitted effect of over 55% in size
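Cells (2,000 per well) received 5-fluorouridine plus test compound or DMSO and were incubated 16 hr at 37 °C, 5% CO2. Luciferase activity was read by luminescence 30 min after ONE-Glo addition; signal suppression marked inhibition of damage-induced ELG1 function.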
Nrf2 activator: qHTS of Nrf2 Activators. AREc32 ARE-luciferase reporter (MCF7-derived line), luminescence, 24 h. Potency, µM (titrated, usually from 46.1 µM), for the others: at the highest dose activation, hits mostly activators. hit rate 0.31% among 410,000. AID 624171, 2012; note: % of control where 0% means no effect; nearly all actives have a fitted effect of over 65% in size
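AREc32_Fluc, 1000 cells/well, OPTI-MEM + 5% FBS, o/n 37 deg C 5% CO2; 23 nL cpd by pin tool, 24 hr; Steady-Glo 30 min RT, luminescence.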
A549 tox: Nrf2 qHTS screen for inhibitors: counterscreen for cytotoxicity; A549 ARE-Fluc cells, CellTiter-Fluor viability, 18-24 h; Potency, µM (top dose mostly 46 µM), for the others: top-dose activity change, negative = cytotoxicity, hits mostly inhibitors; hit rate 0.16% among 390,000; AID 504648, 2011; note: % is set by controls: 0 for no effect and ±100 for the full control effect
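A549 ARE-Fluc cells in 5% FBS OPTI-MEM, 5000 cells/well, rested 2 h then exposed to compounds in concentration-response for 18-24 h at 37 °C. Viability by CellTiter-Fluor fluorescence (Ex 405/Em 525) after 30 min; luciferase luminescence (BugLite, 15 min, RT) read afterwards.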
Nrf2 block: Nrf2 qHTS screen for inhibitors; A549 ARE-Fluc reporter, luciferase luminescence, 18-24 h; Potency, µM (highest dose often 46 µM), inactives show at the top dose activity change, negative = inhibition, hits mostly inhibitors; hit rate 2.1% among 360,000; note: % is set by controls: 0 for no effect and ±100 for the full control effect; nearly all actives have a fitted effect of over 60% in size
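Nrf2 activity is the BugLite luminescence, read 15 min after reagent at room temperature, following CellTiter-Fluor cytotoxicity readout (30 min, 37C). Compound titrations were applied for 18-24 h to 5000 A549 ARE_Fluc cells/well in 5% FBS OPTI-MEM.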
An asterisk follows results filed as active; ? = inconclusive; nt = no result shown; ! = a repeat was not active; [ ] = dose if it differs, or a comment. Calls come from the whole dose curve; as a rule, active = well fitted curve in the direction sought with a large enough effect; inconclusive = small, poorly fitted or top-dose-only effect, or another doubt; inactive = no such curve, though single readings can be large; an effect the other way counts as inactive or inconclusive. Potency is the fitted concentration of half-maximal effect.

SMILES	ELG1 repair inh	Nrf2 activator	A549 tox	Nrf2 block
COc1cccc2c1C(=O)c1c(O)c3c(c(O)c1C2=O)C[C@@](O)(C(=O)CO)C[C@@H]3OC1CC(N)C(O)C(C)O1 (some centres not stated)	nt	-2%	8.2µM*	5.8µM*
Cc1ccc(C)c(N2CCN(C(=O)C(C)n3nc(C)c4sc5ccccc5c4c3=O)CC2)c1 (configuration not stated)	nt	4%	-9%	?
COc1ccc(S(=O)(=O)Cc2ccc(C(=O)N3CCN(c4cccc(C)c4)C(C)C3)o2)cc1 (configuration not stated)	13µM*	-2%	-6%	-8%
COc1cccc(-n2c([S-])c(C(=O)Nc3ccc(S(=O)(=O)N4CCOCC4)cc3)[n+]3cc(C(N)=O)ccc23)c1	7%	1%	-6%	-5%
O=C1CC(c2ccccc2)Cc2[nH]c(=O)c(C(=O)Nc3ccc(F)cc3)cc21 (configuration not stated)	nt	-1%	-1%	nt
C=Cc1ccc(Cn2c(=O)n(CCCOC)c(=O)c3sccc32)cc1	21µM*	3%	0%	-24%
CC(=O)N1CCN(S(=O)(=O)c2cccc(C(=O)OCc3ccc(C(C)(C)C)cc3)c2)CC1	-9%	0%	-13%	23µM*
O=C(COc1ccc2c(-c3ccccc3)cc(=O)oc2c1)NCc1ccccn1	-6%	0%	0%	-16%
COc1ccc(N(CC(=O)N/N=C/c2ccc3c(c2)OCO3)S(=O)(=O)c2ccccc2)cc1	10%	nt	nt	nt
COc1cc2nc(N3CCN(C(=O)C4CCCO4)CC3)nc(N)c2cc1OC (configuration not stated)	?	1%	-7%	?
O=C(Nc1ccc(NC(=O)c2ccc(Cl)c(S(=O)(=O)N3CCOCC3)c2)cc1)c1ccccc1	?	0%	-3%	23%
COc1ccc(-c2nc3cc(NC(=O)Cc4ccc(OC)c(OC)c4)ccc3o2)cc1	?	1%	?	15µM*
Cc1cccc(OCC(=O)NCC(=O)N/N=C/c2ccccc2)c1	1%	0%	-11%	-4%
CC[n+]1c(/C=C/c2ccc(OC(C)=O)c(OC)c2)ccc2ccccc21	?	4%	21µM*	?
CC(C)NC(=O)Nc1ccc2c(c1)C(=O)N([C@H](C)CO)C[C@H](C)[C@@H](CN(C)S(=O)(=O)c1ccccc1)O2	1%	-1%	4%	-14%
COc1ccc(SC[C@H](C)CN2CC[C@H](C(C)(C)C)CCC2=O)cc1	-13%	3%	3%	-20%
CC(C)C(=O)Nc1cccc(C(=O)OCC(=O)c2ccc(Cl)cc2Cl)c1	0%	1%	?	21µM*
Cc1cccc(NC(=O)C2CCC(CNS(=O)(=O)c3ccc4c(c3)CCCC(=O)N4)CC2)c1C (configuration not stated)	nt	1%	25%	-21%
COc1ccc(C)cc1N1CC(C(=O)Nc2cccc(C(=O)NC3CC3)c2)CC1=O (configuration not stated)	nt	0%	nt	nt
CC1CN(C2=N/C(=C/c3ccc4c(c3)OCO4)C(=O)N2)CC(C)O1 (configuration not stated)	21µM*	0%	-1%	18%
COc1ccccc1N1CCN(Cc2nc(N)nc(Nc3ccc(C)c(Cl)c3)n2)CC1	15µM*	4%	-13%	?
Cc1ccc(C(=O)N2CCC(C(=O)c3c(C)cc(C)cc3C)CC2)cc1	16µM*	0%	-14%	?
C=CCNc1nc(N)c(C(=C(C#N)C#N)c2ccc(Br)cc2)s1	18µM*	9%	?	?
COCCN(Cc1ccccc1)C(=O)c1cccc(S(=O)(=O)N2CCN(c3ccccc3)CC2)c1	15µM*	0%	-4%	?
COc1ccc(CCNC(=O)c2nn(C)c3c2CS(=O)(=O)c2ccccc2-3)c(OC)c1	23µM*	-1%	-13%	23µM*
SMILES	ELG1 repair inh	Nrf2 activator	A549 tox	Nrf2 block
Cc1ccc(NC(=S)Nc2cccc3cnccc23)c(C)c1	21µM*	0%	-1%	-17%
CC(=NNC(=S)N1CCCCC1)c1ccccn1	nt	18%	nt	nt
COCCn1c(N2CCN(c3ccc(OC)cc3)CC2)nc2c1c(=O)n(C)c(=O)n2C	18µM*	0%	5%	4%
COc1ccc(C(=O)N/N=C/c2ccc(OC)c(COc3ccc(F)cc3F)c2)cc1	9.2µM*	0%	-10%	?
COc1cccc(C2C(C#N)=C(NC(=O)CCc3ccccc3)Oc3ccc4ccccc4c32)c1 (configuration not stated)	nt	nt	-3%	10%
O=C(Nc1ccc(Oc2ccccc2)cc1)C1CCN(c2c3c(nc4ncnn24)CCC3)CC1	16µM*	-2%	?	?
CN1CCN(CCCN2c3ccccc3Sc3ccc(Cl)cc32)CC1	3%	-4%	18µM*!	8.2µM*!
CCOC(=O)c1nn(-c2ccc(OC)cc2)c(=O)c2c(NC(=O)Cc3ccccc3)scc12	nt	nt	2%	8%
Cc1ncccc1C(=O)N1CCCC(CCC(=O)N2CCN(c3ccccn3)CC2)C1 (configuration not stated)	13%	-1%	-2%	-4%
O=C(c1ccc(CSc2nc3ccncc3n2Cc2ccc(F)cc2)cc1)N1CCCCCC1	nt	-1%	-4%	18µM*
c1ccc(-c2nnc(-c3ccccc3)c(-c3c[nH]c4ccccc34)n2)cc1	-6%	-1%	-1%	nt
CCOc1ccc(C(=O)n2cnnc2N)cc1	16%	0%	1%	13µM*
Cc1ccc(C(=O)NC2CCC(C)CC2)s1 (configuration not stated)	?	-2%	-4%	?
O=C(NN=Cc1ccc2c(c1)CCN2)c1cccs1	nt	8%	nt	nt
NC(=O)c1c(NC(=O)Cc2ccccc2)sc2c1CCN(Cc1ccccc1)C2	3%	-1%	-1%	-18%
COc1ccc(Cn2c(SCc3cc(C)ccc3C)nc3cc(OC)c(OC)cc3c2=N)cc1	?	0%	18µM*	23µM*
CN1CCN(c2ccccc2NC(=O)c2ccc(-c3ccc(Br)cc3)o2)CC1	?	-1%	-11%	-2%
CC(C)(CNc1ccc(S(=O)(=O)C(F)(F)F)cc1[N+](=O)[O-])N1CCOCC1	19%	-1%	1%	23µM*
O=C(c1c(F)cccc1F)N1CCN(CCOc2ccccc2)CC1	21µM*	0%	-5%	-25%
O=C(NCc1ccccc1)C(c1ccccc1)N(Cc1cccs1)C(=O)c1cnccn1 (configuration not stated)	?	0%	3%	-4%
CCc1cc2c(cc3c(=O)n(CC(=O)N4CCN(c5cccc(C)c5C)CC4)nc(CC)n32)s1	nt	0%	2%	-2%
N#Cc1c(NC(=O)CSc2ncn[nH]2)sc2c1CCCC2	-28%	-2%	-6%	4.1µM*
Cc1ccc(S(=O)(=O)/N=C(/Nc2ccc([N+](=O)[O-])cc2[N+](=O)[O-])c2ccccc2)cc1	23µM*	4%	-18%	?
CC1N(C)c2cc(NC(=O)c3cccs3)c(P(=O)(Nc3ccc([N+](=O)[O-])cc3)N3CCOCC3)cc2C1(C)C (configuration not stated)	18µM*	3%	?	-27%
COc1ccc(S(=O)(=O)NNC(=O)Nc2ccc(C)cc2C)c(OC)c1	-1%	-1%	0%	3%
O=S(=O)(NCCCSc1ccccc1)c1ccccc1F	1%	0%	-4%	?
CCc1noc(C)c1C(=O)Nc1sc(C(=O)N(C)C)c(C)c1C#N	nt	0%	-1%	-3%

Screening data: PubChem, National Center for Advancing Translational Sciences (NCATS)
